# Data from the supplement of paper PMC6555819.
# System: VDR:RXRa (NR concentration 270 nM, RXRa partner concentration 90 nM)
# Test: PBM binding z-score (relative to random genomic background probes); higher = stronger binding; sequences stand for … in GC…GCGATTGACAGCGTAGAATGAAGG
# Description: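 Protein-binding microarray (Agilent 4x180K custom design, double-stranded 60-nt probes: 5' GC cap, 34-nt variable region, 24-nt constant primer region; full probe sequence given). Purified or IVT nuclear receptor:RXRα heterodimers (3:1 NR:RXRα, mostly 270:90 nM) or homodimers were incubated for 1 h in PBS with 2% milk and no ligand, then detected with Alexa488 antibodies. Fluorescence from o1-orientation probes (~5 replicates averaged) was converted to z-scores against 500 random hg19 background probes. Variable regions are seed direct-repeat (DR0–DR5) sites, all their single-nucleotide variants and half-site ablations.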
row,Sequence,PBM binding z-score
1,GCGACTGGGGCATCAGCAGGTTACGATAACTTAA,0.0769
2,CGAACTAGGTCAGAACATGACAGTGAAGGATGAT,0.229
3,CCGTACGGGTCACGAGGTTATAGCACGACGAGCG,5.23
4,GCTGCTAGGTCAACTGATGGTCAGCAAAAGCTCG,1.69
5,GCGACTGGTGCATCAGCAGGTTACCATAACTTAA,-0.435
6,AGACTGAGGTTAAGATCAGGGAAACAGAATACAT,0.967
7,TCTTGTAGATGAAAGGTTAAGAAAGCCGAAGCCT,1.06
8,CCTTACGGGTCACTCCAGGTTGTAGCATCGGAGT,3.62
9,TAGCCTAGGTCATGCGGGCCAGTATCGTGTCGGC,2.81
10,CGAACTAGGTCAGAACAGGACCGTGAAGGATGAT,-0.102
11,CATACTAGGTCAAGGTCAAAGTCGGTTTGTGCCA,5.31
12,GCTAGCAGGCCATTTGGGTCACTGAATGACGGGC,0.821
13,CTCGAAAGGTCGGTAGAGGTGAGTATACGGATAA,2.05
14,TAGCCTAGATCATTCAGGGGCCAGTATAGAAAGC,-0.321
15,GCTGGCAGGCCATTTGGGTCACTCAATGACGGGC,1
16,AGTCAAAGTTCATGACGAGGTAACGTAAAGCACG,4.64
17,TCTATTAGTTGAAGGGCAACGGACGAGTCCGTTT,1.06
18,CCTACTGGGCCACCAGGTCATTGATATCAACGTT,1.97
19,TAGCTTAGGTCATTGGGCCAGTATAGTACGCATC,2.4
20,GCTAGGAGGCCATTTGGGTCACTCAATGACGGGC,1.83

row,Sequence,PBM binding z-score
1,GCGACTGGGGCATCAGCAGTTTACCATAACTTAA,-0.0228
2,TCTGCTAGGTCAGTTGGTCAGGTAACGAGCTGCC,-0.0561
3,ATCTCTAGGTGAAGATAGTTCAGTGAATGCAAAT,0.849
4,GCTGCTAGGTCAGTTTGGTCAGCTAACGGGTACG,0.529
5,GCGACTTGGGCATCAGCAGGTTACCATAACTTAA,-0.417
6,GCTTACGGGTCAAAGATTATAGCATGAATAGAAT,3.28
7,CCTAGATGGTCAAGGTCACACACGCTATAGGTAC,4.15
8,TAGCCTTGGTCATGGGCCAGTATACCACGCGAAC,-0.347
9,TGATATAGGTAAACAGGTGAAAGTCCGTAAGTTA,0.405
10,AGAACGAGGGCAATGAGTTGATGGCACGGGTGGC,4.7
11,TCTGCTAGGTCAGTAGGTCAGCTAACGAGCTGCC,0.994
12,AGCACGAGGGCAATGAGTTGATAGCACGGGTGGC,5.06
13,CCGACTGGGGCAATGGTTACCATACTCAGTACGA,-0.604
14,ATCTCTAGGTACAGTTCAGTGAAAGATCGATAGA,1.12
15,GATATAGGGTCAAGGCCAGAGTACGCGTATTGAT,4.5
16,CCGACTGGGGGAGAAAGGTTACCATACCATCCGG,1.42
17,TGTCAAAGTTCAAAGGCAACGTAAGTATCCACAC,4.26
18,CCTTACGGTTCAAGGTTATAGCACGGGTGGTACG,2.72
19,CCTAGTTGGTCAGGAGGTTACACACCGGATATGA,0.869
20,TCTATTAGTTGAAGGTCAACCGACGAGTCCGTTT,3.85
